Laboratory results as given in PubChem BioAssay (NCATS).
Values joined by “and” are separate entries in the source; they are usually repeats but may differ in a detail not shown here. Identical values can stand only once. Records with an inconclusive call do not appear. Active and inactive are the calls of the source. Calls come from the whole dose curve; as a rule, active = well fitted curve in the direction sought with a large enough effect; inconclusive = small, poorly fitted or top-dose-only effect, or another doubt; inactive = no such curve, though single readings can be large; an effect the other way counts as inactive or inconclusive.

Assays:
[1] = test system: NIH3T3; experiment: Cytotoxic Profiling of Annotated Libraries Using Quantitative High-Throughput Screening (AID 1296008); conditions: Five cell lines viability, CellTiter-Glo ATP luminescence, 48-72 h; max response: active compounds read low; note: nearly all actives have a fitted effect of over 60% in size
Method in brief: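 Compounds were pin-transferred onto cells and incubated 48 or 72 hr at 37 degree Celsius, 95% humidity. CellTiter-Glo was added, plates sat 10 min at room temperature, then ATP-coupled luminescence was imaged as the viability read-out.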

[2] = test system: HACAT; experiment: qHTS assay to identify novel small-molecules to repurpose for Merkel cell carcinoma treatment (AID 1296009); conditions: MCC and control cell lines, CellTiter-Glo viability, 72 h; note: nearly all actives have a fitted effect of over 60% in size
Method in brief: (§1)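 Cells exposed to NPC (8-point) and MIPE (11-point) compound dilutions for 72 hr at 37 degree celsius; viability read by CellTiter-Glo luminescence, normalized to no-cell and DMSO in-plate controls.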

[3] = test system: MCC-13; experiment: as above; conditions: MCC and control cell lines, CellTiter-Glo viability, 72 h; series mostly up to 46 µM
Method in brief: as §1

[4] = test system: MCC-26; experiment: as above; conditions: MCC and control cell lines, CellTiter-Glo viability, 72 h; series mostly up to 46 µM
Method in brief: as §1

[5] = test system: MKL-1; experiment: as above; conditions: MCC and control cell lines, CellTiter-Glo viability, 72 h; series mostly up to 46 µM
Method in brief: as §1

[6] = test system: MKL-2; experiment: as above; conditions: MCC and control cell lines, CellTiter-Glo viability, 72 h; series mostly up to 46 µM
Method in brief: as §1

[7] = test system: UISO; experiment: as above; conditions: MCC and control cell lines, CellTiter-Glo viability, 72 h; series mostly up to 46 µM
Method in brief: as §1

[8] = test system: WaGa; experiment: as above; conditions: MCC and control cell lines, CellTiter-Glo viability, 72 h; series mostly up to 46 µM
Method in brief: as §1

[9] = test system: C33A; experiment: Primary qHTS to identify gynecologic anti-cancer compounds using libraries of approved drugs and bioactive compounds (AID 1345084); conditions: Gynecologic cancer cell panel viability, ATPlite luminescence, 48 h; series mostly up to 57.5 µM; note: nearly all actives have a fitted effect of over 55% in size
Method in brief: (§2)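 Cells, 1,000 per well, plated 16 h, then exposed 48 h at 37 C to compounds. Viability by ATPlite luminescence after 15 min at room temperature.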

[10] = test system: CAOV3; experiment: as above; conditions: Gynecologic cancer cell panel viability, ATPlite luminescence, 48 h; series mostly up to 57.5 µM
Method in brief: as §2

[11] = test system: CASKI; experiment: as above; conditions: Gynecologic cancer cell panel viability, ATPlite luminescence, 48 h; series mostly up to 57.5 µM
Method in brief: as §2

[12] = test system: Es-2; experiment: as above; conditions: Gynecologic cancer cell panel viability, ATPlite luminescence, 48 h; series mostly up to 57.5 µM
Method in brief: as §2

[13] = test system: HeLa; experiment: as above; conditions: Gynecologic cancer cell panel viability, ATPlite luminescence, 48 h; series mostly up to 57.5 µM
Method in brief: as §2

[14] = test system: Hek293T; experiment: as above; conditions: Gynecologic cancer cell panel viability, ATPlite luminescence, 48 h, control line for the selectivity index; series mostly up to 57.5 µM
Method in brief: as §2

[15] = test system: JEG-3; experiment: as above; conditions: Gynecologic cancer cell panel viability, ATPlite luminescence, 48 h; series mostly up to 57.5 µM
Method in brief: as §2

[16] = test system: OV90; experiment: as above; conditions: Gynecologic cancer cell panel viability, ATPlite luminescence, 48 h; series mostly up to 57.5 µM
Method in brief: as §2

[17] = test system: PA-1; experiment: as above; conditions: Gynecologic cancer cell panel viability, ATPlite luminescence, 48 h; series mostly up to 57.5 µM
Method in brief: as §2

[18] = test system: SKOV3; experiment: as above; conditions: Gynecologic cancer cell panel viability, ATPlite luminescence, 48 h; series mostly up to 57.5 µM
Method in brief: as §2

[19] = test system: HEK293T; experiment: qHTS assay to identify novel small-molecules to repurpose for Merkel cell carcinoma treatment (AID 1296009); conditions: MCC and control cell lines, CellTiter-Glo viability, 72 h; at 44.8 µM (top of the series) unless noted; note: nearly all actives have a fitted effect of over 60% in size
Method in brief: as §1

[20] = test system: NIH3T3; experiment: as above; conditions: MCC and control cell lines, CellTiter-Glo viability, 72 h; at 44.8 µM (top of the series) unless noted
Method in brief: as §1

[21] = at 44.8 µM (top of the series) unless noted
% is set by controls: 0 for no effect and ±100 for the full control effect.

CN(C)CCOc1ccccc1Cc1ccccc1
inactive: max response [1] -2.31% | outcome [2, 21] | Potency [3] | Potency [4] | Potency [5] | Potency [6] | Potency [7] | Potency [8] | Potency [9] | Potency [10] | Potency [11] | Potency [12] | Potency [13] | Potency [14] | Potency [15] | Potency [16] | Potency [17] | Potency [18]

O=c1[nH]c(=O)n([C@H]2CCCO2)cc1F
inactive: max response [1] -5.35% | outcome [2, 21] | outcome [19] | Potency [3] | Potency [5] | Potency [6] | Potency [7] | Potency [8] | Potency [9] | Potency [10] | Potency [11] | Potency [12] | Potency [13] | Potency [14] | Potency [15] | Potency [16] | Potency [17]

COc1ccc(C2C(=O)c3ccccc3C2=O)cc1
inactive: outcome [1] | outcome [2, 21] | Potency [3] | Potency [4] | Potency [5] | Potency [6] | outcome [20] | Potency [7] | Potency [8] | Potency [9] | Potency [10] | Potency [11] | Potency [12] | Potency [13] | Potency [14] | Potency [15] | Potency [16] | Potency [17] | Potency [18]

CN1CCC[C@@H]1c1cccnc1
inactive: max response [1] 0.585% | outcome [2, 21] | Potency [3] | Potency [4] | Potency [5] | Potency [6] | Potency [7] | Potency [8] | Potency [9] | Potency [10] | Potency [11] | Potency [12] | Potency [13] | Potency [14] | Potency [15] | Potency [16] | Potency [17] | Potency [18]

C[C@H](CCC(=O)O)[C@H]1CC[C@H]2[C@@H]3C(=O)C[C@@H]4CC(=O)CC[C@]4(C)[C@H]3CC(=O)[C@]12C
inactive: max response [1] -5.45% | outcome [2, 21] | outcome [19] | Potency [3] | Potency [4] | Potency [5] | Potency [6] | Potency [7] | Potency [8] | Potency [9] | Potency [10] | Potency [11] | Potency [12] | Potency [13] | Potency [14] | Potency [15] | Potency [16] | Potency [17] | Potency [18]

Cc1nc2n(c(=O)c1CCN1CCC(c3noc4cc(F)ccc34)CC1)CCC[C@H]2O
inactive: max response [1] 1.23% | outcome [1] | outcome ([2]; at 17.4 µM (top of the series)) | outcome ([2]; at 44.8 µM (top of the series)) | outcome [19] | Potency [3] | Potency [4] | Potency [5] | Potency [6] | outcome [20] inactive [at 17.4 µM] | Potency [7] | Potency [8] | Potency [9] | Potency [10] | Potency [11] | Potency [12] | Potency [13] | Potency [14] | Potency [15] | Potency [16] | Potency [17] | Potency [18]

NC(CS)C(=O)O (stereo unspecified)
inactive: max response [1] -3.73% | outcome [2, 21] | Potency [3] | Potency [4] | Potency [5] | Potency [6] | Potency [7] | Potency [8] | Potency [9] | Potency [10] | Potency [11] | Potency [12] | Potency [13] | Potency [14] | Potency [15] | Potency [16] | Potency [17] | Potency [18]

COc1cc(/C=C/C(=O)O[C@H]2CC[C@]34C[C@]35CC[C@]3(C)[C@@H]([C@H](C)CCC=C(C)C)CC[C@@]3(C)[C@@H]5CC[C@H]4C2(C)C)ccc1O
inactive: max response [1] 0.391% | outcome [2, 21] | Potency [3] | Potency [4] | Potency [5] | Potency [6] | Potency [7] | Potency [8] | Potency [9] | Potency [10] | Potency [11] | Potency [12] | Potency [13] | Potency [14] | Potency [15] | Potency [16] | Potency [17] | Potency [18]

CC(C)(C)NC(=O)[C@@H]1CN(Cc2cccnc2)CCN1C[C@@H](O)C[C@@H](Cc1ccccc1)C(=O)N[C@H]1c2ccccc2C[C@H]1O
inactive: max response [1] 1.79% and -2.96% | outcome [2, 21] | outcome [19] | Potency [3] | Potency [4] | Potency [5] | Potency [6] | Potency [7] | Potency [8] | Potency [9] | Potency [10] | Potency [11] | Potency [12] | Potency [13] | Potency [14] | Potency [15] | Potency [16] | Potency [17]

CC1(C)O[C@@H]2[C@@H](CO[C@@]3(COS(N)(=O)=O)OC(C)(C)O[C@@H]23)O1
inactive: max response [1] -0.846% | outcome [2, 21] | outcome [19] | Potency [3] | Potency [4] | Potency [5] | Potency [6] | Potency [7] | Potency [8] | Potency [9] | Potency [10] | Potency [11] | Potency [12] | Potency [13] | Potency [14] | Potency [15] | Potency [16] | Potency [17] | Potency [18]

O=C1c2ccccc2C(=O)C1c1ccccc1
inactive: outcome [1] | outcome [2, 21] | outcome [19] | Potency [3] | Potency [4] | Potency [5] | Potency [6] | outcome [20] | Potency [7] | Potency [8] | Potency [9] | Potency [10] | Potency [11] | Potency [12] | Potency [13] | Potency [14] | Potency [15] | Potency [16] | Potency [17]

COC(=O)[C@@H]1CC2=CC(=O)CC[C@]2(C)[C@@]23O[C@@H]2C[C@@]2(C)[C@@H](CC[C@@]24CCC(=O)O4)[C@H]13
inactive: outcome [1] | outcome [2, 21] | Potency [3] | Potency [4] | Potency [5] | Potency [6] | outcome [20] | Potency [7] | Potency [8] | Potency [9] | Potency [10] | Potency [11] | Potency [12] | Potency [13] | Potency [14] | Potency [15] | Potency [16] | Potency [17] | Potency [18]

CC1(C)O[C@@H]2C[C@H]3[C@@H]4CCC5=CC(=O)CC[C@]5(C)[C@@]4(F)[C@@H](O)C[C@]3(C)[C@]2(C(=O)CCl)O1
inactive: max response [1] -10.1% | outcome [2, 21] | Potency [3] | Potency [4] | Potency [5] | Potency [6] | Potency [7] | Potency [8] | Potency [9] | Potency [10] | Potency [11] | Potency [12] | Potency [13] | Potency [14] | Potency [15] | Potency [17] | Potency [18]
